Laboratory results from PMC5540273 (PLoS ONE, 2017).
Several values for one entry are separate records, joined by “and”; a condition that tells them apart may be missing. Equal values may be shown once. Read-outs that look alike come from different tables or passages of the source.

Legend:
CHEK1 = settings: concentration: 1 μM, replicates: in singlicate, n = 1
CHEK2 = settings: concentration: 1 μM, replicates: in singlicate, n = 1
CIT = settings: concentration: 1 μM, replicates: in singlicate, n = 1
CLK1 = settings: concentration: 1 μM, replicates: in singlicate, n = 1
CLK2 = settings: concentration: 1 μM, replicates: in singlicate; n = 1
CLK3 = settings: concentration: 1 μM, replicates: in singlicate, n = 1
CLK4 = settings: concentration: 1 μM, replicates: in singlicate, n = 1
CSF1R-autoinhibited = settings: concentration: 1 μM, replicates: in singlicate, n = 1
CSF1R = settings: concentration: 1 μM, replicates: in singlicate, n = 1
CSK = settings: concentration: 1 μM, replicates: in singlicate, n = 1
CSNK1A1L = settings: concentration: 1 μM, replicates: in singlicate, n = 1
CSNK1A1 = settings: concentration: 1 μM, replicates: in singlicate, n = 1
CSNK1D = settings: concentration: 1 μM, replicates: in singlicate, n = 1
CSNK1E = settings: concentration: 1 μM, replicates: in singlicate; n = 1
CSNK1G1 = settings: concentration: 1 μM, replicates: in singlicate, n = 1
CSNK1G2 = settings: concentration: 1 μM, replicates: in singlicate, n = 1
CSNK1G3 = settings: concentration: 1 μM, replicates: in singlicate, n = 1
CSNK2A1 = settings: concentration: 1 μM, replicates: in singlicate; n = 1
CSNK2A2 = settings: concentration: 1 μM, replicates: in singlicate, n = 1
CTK = test system: T1, CTK; settings: concentration: 1 μM, replicates: in singlicate; n = 1
T1 construct: gene MATK
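Note: KINOMEscan kinase panel screen.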

In the case of `CNc1ncnc2[nH]ncc12` [SKF-18355], the “%Inh” value (CHEK1) is reported as 0%, the “%Inh” value (CHEK2) is reported as 0% and the “%Inh” value (CIT) is reported as 9%. For the same molecule, the “%Inh” value (CLK1) was 19%, the “%Inh” value (CLK2) was 8% and the “%Inh” value (CLK3) was 9%. The “%Inh” value (CLK4) was 0%, the “%Inh” value (CSF1R-autoinhibited) was 0% and the “%Inh” value (CSF1R) was 0%. The “%Inh” value (CSK) was 0%, the “%Inh” value (CSNK1A1L) was 0% and the “%Inh” value (CSNK1A1) was 14%. For the same molecule, the “%Inh” value (CSNK1D) was 0%, the “%Inh” value (CSNK1E) was 32% and the “%Inh” value (CSNK1G1) was 0%. For the same molecule, the “%Inh” value (CSNK1G2) was 0%, the “%Inh” value (CSNK1G3) was 11% and the “%Inh” value (CSNK2A1) was 0%. The “%Inh” value (CSNK2A2) was 3% and the “%Inh” value (CTK) was 18%.

In the case of `Cn1cc(-c2ccc3c(c2)CCN3C(=O)Cc2ccccc2Cl)c2c(N)ncnc21` [GSK2608885], the “%Inh” value (CHEK1) is reported as 35%, the “%Inh” value (CHEK2) is reported as 4% and the “%Inh” value (CIT) is reported as 65%. For the same molecule, the “%Inh” value (CLK1) was 25%, the “%Inh” value (CLK2) was 0% and the “%Inh” value (CLK3) was 1%. For the same molecule, the “%Inh” value (CLK4) was 0%, the “%Inh” value (CSF1R-autoinhibited) was 0% and the “%Inh” value (CSF1R) was 99.8%. For the same molecule, the “%Inh” value (CSK) was 97.6%, the “%Inh” value (CSNK1A1L) was 0% and the “%Inh” value (CSNK1A1) was 0%. The “%Inh” value (CSNK1D) was 11%, the “%Inh” value (CSNK1E) was 87% and the “%Inh” value (CSNK1G1) was 25%. For the same molecule, the “%Inh” value (CSNK1G2) was 3%, the “%Inh” value (CSNK1G3) was 20% and the “%Inh” value (CSNK2A1) was 0%. For the same molecule, the “%Inh” value (CSNK2A2) was 8% and the “%Inh” value (CTK) was 18%.

With `CC(C)(CN)c1nc(-c2ccc(Cl)c(O)c2)c(-c2ccncc2)[nH]1.O=C(O)C(F)(F)F` [SB-477794] the “%Inh” value (CHEK1; 1 µM) was 20% and 10%, the “%Inh” value (CHEK2; 1 µM) was 41% and 59% and the “%Inh” value (CIT; 1 µM) was 100% and 99.4%. For the same molecule, the “%Inh” value (CLK1; 1 µM) was 14% and 3%, the “%Inh” value (CLK2) was 0% and the “%Inh” value (CLK3; 1 µM) was 1% and 11%. For the same molecule, the “%Inh” value (CLK4; 1 µM) was 6% and 11%, the “%Inh” value (CSF1R-autoinhibited; 1 µM) was 12% and 52% and the “%Inh” value (CSF1R; 1 µM) was 50% and 43%. The “%Inh” value (CSK; 1 µM) was 44% and 28%, the “%Inh” value (CSNK1A1L; 1 µM) was 85% and 81% and the “%Inh” value (CSNK1A1; 1 µM) was 96.3% and 93.8%. The “%Inh” value (CSNK1D; 1 µM) was 97% and 96.6%, the “%Inh” value (CSNK1E) was 99.6% and the “%Inh” value (CSNK1G1; 1 µM) was 0% and 5%. For the same molecule, the “%Inh” value (CSNK1G2; 1 µM) was 0% and 7%, the “%Inh” value (CSNK1G3; 1 µM) was 22% and 14% and the “%Inh” value (CSNK2A1) was 0%. For the same molecule, the “%Inh” value (CSNK2A2; 1 µM) was 11% and 0% and the “%Inh” value (CTK) was 0%.

In the case of `N#Cc1c(N2CCOCC2)sc(-c2ccn[nH]2)c1-c1ccc(Cl)cc1`, the “%Inh” value (CHEK1) is reported as 15%, the “%Inh” value (CHEK2) is reported as 15% and the “%Inh” value (CIT) is reported as 24%. The “%Inh” value (CLK1) was 6%, the “%Inh” value (CLK2) was 0% and the “%Inh” value (CLK3) was 16%. For the same molecule, the “%Inh” value (CLK4) was 0%, the “%Inh” value (CSF1R-autoinhibited) was 8% and the “%Inh” value (CSF1R) was 34%. For the same molecule, the “%Inh” value (CSK) was 17%, the “%Inh” value (CSNK1A1L) was 0% and the “%Inh” value (CSNK1A1) was 17%. The “%Inh” value (CSNK1D) was 0%, the “%Inh” value (CSNK1E) was 15% and the “%Inh” value (CSNK1G1) was 0%. The “%Inh” value (CSNK1G2) was 0%, the “%Inh” value (CSNK1G3) was 10% and the “%Inh” value (CSNK2A1) was 34%. For the same molecule, the “%Inh” value (CSNK2A2) was 14% and the “%Inh” value (CTK) was 3%.

With `COCCNC(=O)c1ccc(-c2cc(C(=O)NC3CC3)cc(F)c2C)cc1` [GW868318] the “%Inh” value (CHEK1) was 9%, the “%Inh” value (CHEK2) was 19% and the “%Inh” value (CIT) was 1%. For the same molecule, the “%Inh” value (CLK1) was 18%, the “%Inh” value (CLK2) was 24% and the “%Inh” value (CLK3) was 37%. For the same molecule, the “%Inh” value (CLK4) was 10%, the “%Inh” value (CSF1R-autoinhibited) was 5% and the “%Inh” value (CSF1R) was 19%. The “%Inh” value (CSK) was 13%, the “%Inh” value (CSNK1A1L) was 5% and the “%Inh” value (CSNK1A1) was 9%. For the same molecule, the “%Inh” value (CSNK1D) was 1%, the “%Inh” value (CSNK1E) was 31% and the “%Inh” value (CSNK1G1) was 0%. The “%Inh” value (CSNK1G2) was 4%, the “%Inh” value (CSNK1G3) was 8% and the “%Inh” value (CSNK2A1) was 0%. For the same molecule, the “%Inh” value (CSNK2A2) was 9% and the “%Inh” value (CTK) was 11%.

`O=C(NCCCN1CCOCC1)c1cccc(Nc2nccc(Nc3ccc(Oc4ccccc4)cc3)n2)c1` [GW663929] was tested, and the “%Inh” value (CHEK1) was 9%, the “%Inh” value (CHEK2) was 40% and the “%Inh” value (CIT) was 9%. For the same molecule, the “%Inh” value (CLK1) was 22%, the “%Inh” value (CLK2) was 28% and the “%Inh” value (CLK3) was 0%. For the same molecule, the “%Inh” value (CLK4) was 11%, the “%Inh” value (CSF1R-autoinhibited) was 9% and the “%Inh” value (CSF1R) was 33%. The “%Inh” value (CSK) was 88%, the “%Inh” value (CSNK1A1L) was 0% and the “%Inh” value (CSNK1A1) was 0%. The “%Inh” value (CSNK1D) was 3%, the “%Inh” value (CSNK1E) was 0% and the “%Inh” value (CSNK1G1) was 18%. The “%Inh” value (CSNK1G2) was 0%, the “%Inh” value (CSNK1G3) was 11% and the “%Inh” value (CSNK2A1) was 10%. For the same molecule, the “%Inh” value (CSNK2A2) was 21% and the “%Inh” value (CTK) was 11%.

In the case of `CC(C)(C)n1cnc2c(N)ncnc21` [SKF-97359], the “%Inh” value (CHEK1) is reported as 0%, the “%Inh” value (CHEK2) is reported as 2% and the “%Inh” value (CIT) is reported as 32%. The “%Inh” value (CLK1) was 14%, the “%Inh” value (CLK2) was 0% and the “%Inh” value (CLK3) was 0%. The “%Inh” value (CLK4) was 11%, the “%Inh” value (CSF1R-autoinhibited) was 28% and the “%Inh” value (CSF1R) was 0%. For the same molecule, the “%Inh” value (CSK) was 0%, the “%Inh” value (CSNK1A1L) was 16% and the “%Inh” value (CSNK1A1) was 40%. The “%Inh” value (CSNK1D) was 0%, the “%Inh” value (CSNK1E) was 39% and the “%Inh” value (CSNK1G1) was 0%. The “%Inh” value (CSNK1G2) was 0%, the “%Inh” value (CSNK1G3) was 2% and the “%Inh” value (CSNK2A1) was 0%. For the same molecule, the “%Inh” value (CSNK2A2) was 0% and the “%Inh” value (CTK) was 21%.

For `COC(=O)Nc1nc2cc(Oc3ccc(NC(=O)Nc4cc(F)ccc4F)cc3)ccc2[nH]1.Cl` [GW701424], the “%Inh” value (CHEK1) was 0%, the “%Inh” value (CHEK2) was 21% and the “%Inh” value (CIT) was 99%. For the same molecule, the “%Inh” value (CLK1) was 29%, the “%Inh” value (CLK2) was 0% and the “%Inh” value (CLK3) was 14%. The “%Inh” value (CLK4) was 40%, the “%Inh” value (CSF1R-autoinhibited) was 50% and the “%Inh” value (CSF1R) was 99.7%. For the same molecule, the “%Inh” value (CSK) was 0%, the “%Inh” value (CSNK1A1L) was 13% and the “%Inh” value (CSNK1A1) was 0%. The “%Inh” value (CSNK1D) was 9%, the “%Inh” value (CSNK1E) was 26% and the “%Inh” value (CSNK1G1) was 0%. The “%Inh” value (CSNK1G2) was 0%, the “%Inh” value (CSNK1G3) was 21% and the “%Inh” value (CSNK2A1) was 0%. For the same molecule, the “%Inh” value (CSNK2A2) was 6% and the “%Inh” value (CTK) was 0%.

With `Cc1ccc(NC(=O)c2ccnc(N3CCN(C)CC3)c2)cc1-c1ccc(C(=O)NCC2CC2)cc1` [GW775604] the “%Inh” value (CHEK1) was 0%, the “%Inh” value (CHEK2) was 15% and the “%Inh” value (CIT) was 0%. The “%Inh” value (CLK1) was 0%, the “%Inh” value (CLK2) was 0% and the “%Inh” value (CLK3) was 0%. For the same molecule, the “%Inh” value (CLK4) was 0%, the “%Inh” value (CSF1R-autoinhibited) was 0% and the “%Inh” value (CSF1R) was 22%. The “%Inh” value (CSK) was 0%, the “%Inh” value (CSNK1A1L) was 0% and the “%Inh” value (CSNK1A1) was 0%. For the same molecule, the “%Inh” value (CSNK1D) was 0%, the “%Inh” value (CSNK1E) was 24% and the “%Inh” value (CSNK1G1) was 0%. The “%Inh” value (CSNK1G2) was 0%, the “%Inh” value (CSNK1G3) was 0% and the “%Inh” value (CSNK2A1) was 0%. The “%Inh” value (CSNK2A2) was 7% and the “%Inh” value (CTK) was 0%.

`Cc1cccc(Cn2ccn3c(=O)cc(N4CCOCC4)nc23)c1` [GSK2297542] was tested, and the “%Inh” value (CHEK1) was 13%, the “%Inh” value (CHEK2) was 4% and the “%Inh” value (CIT) was 23%. For the same molecule, the “%Inh” value (CLK1) was 50%, the “%Inh” value (CLK2) was 20% and the “%Inh” value (CLK3) was 58%. The “%Inh” value (CLK4) was 45%, the “%Inh” value (CSF1R-autoinhibited) was 8% and the “%Inh” value (CSF1R) was 11%. For the same molecule, the “%Inh” value (CSK) was 55%, the “%Inh” value (CSNK1A1L) was 18% and the “%Inh” value (CSNK1A1) was 19%. The “%Inh” value (CSNK1D) was 48%, the “%Inh” value (CSNK1E) was 55% and the “%Inh” value (CSNK1G1) was 27%. For the same molecule, the “%Inh” value (CSNK1G2) was 16%, the “%Inh” value (CSNK1G3) was 25% and the “%Inh” value (CSNK2A1) was 2%. For the same molecule, the “%Inh” value (CSNK2A2) was 22% and the “%Inh” value (CTK) was 0%.
